Records with an inconclusive call do not appear. Activity calls are given as the source filed them. The call rests on the fitted dose curve; in most records, active means well fitted inhibition curve with a large enough effect; inconclusive means small, poorly fitted or top-dose-only effect; inactive means flat fitted curve, though single readings scatter.
Columns and labels:
Assay in all cases: qHTS profiling for inhibitors of Plasmodium falciparum proliferation (AID 504749); further: nearly all actives have a fitted effect of over 60% in size
Conditions in all cases: P. falciparum in erythrocytes, SYBR Green DNA, 72 h; series mostly up to 28.7 µM
CP297 = tested on: CP297
How it was run: (§1)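 P. falciparum-infected erythrocytes (0.3% parasitemia, 2.5% hematocrit final) were exposed to compounds for 72 h at 37 C in 5% CO2, then lysed with SYBR Green buffer overnight at room temperature; parasite DNA fluorescence was normalized to artemisinin and DMSO controls.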

CP305 = tested on: CP305
How it was run: as §1

CP315 = tested on: CP315
How it was run: as §1

CP325 = tested on: CP325
How it was run: as §1

CP329 = tested on: CP329
How it was run: as §1

CP335 = tested on: CP335
How it was run: as §1

DFO2036 = tested on: DFO2036
How it was run: as §1

DIV14 = tested on: DIV14
How it was run: as §1

DIV17 = tested on: DIV17
How it was run: as §1

DIV30 = tested on: DIV30
How it was run: as §1

Dd2 = tested on: Dd2
How it was run: as §1

ECU = tested on: ECU
How it was run: as §1

FAB9 = tested on: FAB9
How it was run: as §1

GB4 = tested on: GB4
How it was run: as §1

HB3 = tested on: HB3
How it was run: as §1

ICS = tested on: ICS
How it was run: as §1

JCK = tested on: JCK
How it was run: as §1

N140 = tested on: N140
How it was run: as §1

P93_24 = tested on: P93_24
How it was run: as §1

P94_40 = tested on: P94_40
How it was run: as §1

Measured: Potency
Potency means the concentration at half of the fitted maximal effect.

NC(=O)c1cnccn1
inactive: all assays above

O=c1n(CCCN2CCN(c3cccc(Cl)c3)CC2)nc2ccccn12
inactive: all assays above

Cc1[nH]c(=O)c(C#N)cc1-c1ccc2nccn2c1
inactive: all assays above

N=c1nc(N2CCCCC2)cc(N)n1O
inactive: all assays above

CCCc1nc2c(C)cc(-c3nc4ccccc4n3C)cc2n1Cc1ccc(-c2ccccc2C(=O)O)cc1
active: CP335 6.01 µM | DIV17 0.675 µM | Dd2 5.01 µM | HB3 10 µM | ICS 0.631 µM | N140 1.41 µM | P94_40 1.78 µM
inactive: CP305 | CP315 | CP325 | CP329 | FAB9

CNC[C@H](O)c1cccc(O)c1
not listed: CP315 | CP335
inactive: all other assays above

OC(CN1CCC(Cc2ccc(F)cc2)CC1)c1ccc(Cl)cc1 (stereo not given)
active: CP335 3.79 µM | DIV14 1.07 µM | DIV17 0.953 µM | DIV30 1.9 µM | Dd2 2.51 µM | ECU 1.58 µM | GB4 1.2 µM | HB3 8.91 µM | ICS 0.355 µM | JCK 2 µM | N140 0.794 µM | P93_24 1.58 µM | P94_40 1.58 µM
inactive: CP315 | CP325 | CP329

NC[C@H](O)c1ccc(O)c(O)c1
not listed: DIV14
inactive: all other assays above

C#Cc1cccc(Nc2ncnc3cc(OCCOC)c(OCCOC)cc23)c1
inactive: CP305 | CP315 | CP329 | Dd2 | FAB9 | JCK
active: DIV14 8.49 µM | DIV17 15.1 µM | ICS 11.2 µM | P94_40 12.6 µM

CCOC(=O)N1CCC(=C2c3ccc(Cl)cc3CCc3cccnc32)CC1
active: CP297 13.5 µM | DIV14 7.57 µM | DIV17 9.53 µM | DIV30 13.5 µM | ECU 12.6 µM | GB4 12 µM | ICS 2.24 µM | N140 3.98 µM | P94_40 11.2 µM
inactive: DFO2036 | FAB9

Cc1oncc1C(=O)Nc1ccc(C(F)(F)F)cc1
active: ICS 3.16 µM
not listed: DIV17 | GB4 | HB3 | P93_24
inactive: all other assays above

CC(c1cc2ccccc2s1)N(O)C(N)=O (stereo not given)
not listed: CP315
inactive: all other assays above

Cn1cnc([N+](=O)[O-])c1Sc1ncnc2nc[nH]c12
active: ECU 8.91 µM
not listed: DIV17 | GB4 | ICS | N140 | P93_24 | P94_40
inactive: all other assays above

CN1CCN(CCCN2c3ccccc3Sc3ccc(C(F)(F)F)cc32)CC1
inactive: FAB9
active: CP335 5.36 µM | DFO2036 8.91 µM | DIV14 8.49 µM | DIV17 7.57 µM | DIV30 16.9 µM | Dd2 12.6 µM | GB4 7.57 µM | ICS 8.91 µM | N140 8.91 µM | P93_24 2.24 µM | P94_40 12.6 µM

Clc1ccc(Nc2nnc(Cc3ccncc3)c3ccccc23)cc1
active: ECU 14.1 µM
inactive: CP297 | CP305 | CP315 | CP325 | CP329 | DFO2036 | FAB9 | GB4 | HB3 | JCK

O=NN(CCCl)C(=O)NCCCl
not listed: CP335 | DFO2036 | GB4 | ICS
inactive: all other assays above

NC(N)=NC(=O)c1nc(Cl)c(N)nc1N
active: DIV14 9.53 µM | DIV17 6.75 µM | GB4 15.1 µM | HB3 11.2 µM | ICS 2.24 µM | N140 8.91 µM | P93_24 7.08 µM | P94_40 12.6 µM
inactive: CP297 | CP315 | CP329

CC(C)C[C@H](NC(=O)[C@@H](O)[C@H](N)Cc1ccccc1)C(=O)O
active: CP297 8.49 µM | CP305 6.01 µM | CP315 12 µM | CP325 6.75 µM | CP335 6.01 µM | DFO2036 5.62 µM | DIV14 4.78 µM | DIV17 6.75 µM | DIV30 6.01 µM | Dd2 3.16 µM | ECU 7.94 µM | FAB9 10 µM | GB4 4.78 µM | ICS 4.47 µM | N140 7.94 µM | P93_24 5.01 µM | P94_40 7.08 µM

Cc1ccccc1C(OCCN(C)C)c1ccccc1 (stereo not given)
active: DIV14 6.75 µM | DIV17 7.57 µM | N140 12.6 µM
inactive: CP297 | Dd2 | ECU | FAB9 | HB3

N[C@@H]1CONC1=O
not listed: CP297
inactive: all other assays above

COc1ccc2nc(S(=O)Cc3ncc(C)c(OC)c3C)[nH]c2c1 (stereo not given)
active: ICS 14.1 µM
not listed: DIV14 | DIV17 | GB4
inactive: all other assays above

C1COC(NC(C2CC2)C2CC2)=N1
inactive: CP297 | CP305 | CP315 | CP335 | DIV30 | Dd2 | FAB9 | HB3 | JCK

Cc1c(C)c2c(c(C)c1O)CCC(C)(COc1ccc(CC3SC(=O)NC3=O)cc1)O2 (stereo not given)
active: DIV14 15.1 µM | GB4 12 µM | P94_40 10 µM
inactive: CP305 | CP315 | CP325 | CP329 | CP335 | DFO2036 | FAB9 | HB3 | JCK

CCOC(=O)C1=C[C@@]2(CC)CCCN3CCc4c(n1c1ccccc41)[C@H]32
active: CP297 12 µM | CP305 13.5 µM | CP325 9.53 µM | CP335 12 µM | DIV14 13.5 µM | DIV17 7.57 µM | DIV30 12 µM | GB4 7.57 µM

CCOC(=O)C1=C[C@]2(CC)CCCN3CCc4c(n1c1ccccc41)[C@@H]32
active: CP297 13.5 µM | DIV14 12 µM | DIV17 15.1 µM | DIV30 13.5 µM | ICS 8.91 µM | N140 12.6 µM | P93_24 12.6 µM

Nc1nc2ccc(OC(F)(F)F)cc2s1
not listed: DIV14 | P94_40
inactive: all other assays above

O=C1CCc2cc(OCCCCc3nnnn3C3CCCCC3)ccc2N1
not listed: DFO2036 | Dd2 | ECU | FAB9 | HB3 | N140 | P93_24 | P94_40
inactive: all other assays above

Cc1cc2c(C(C)C)c(O)c(O)c(C=O)c2c(O)c1-c1c(C)cc2c(C(C)C)c(O)c(O)c(C=O)c2c1O
inactive: FAB9
active: Dd2 11.2 µM | ICS 5.01 µM
